Results taken from PubChem BioAssay AID488913 (National Center for Advancing Translational Sciences (NCATS), 2010).
Results filed as inconclusive are left out. Calls of active or inactive are those of the source. The call rests on the fitted dose curve; in most records, active means well fitted inhibition curve with a large enough effect; inconclusive means small, poorly fitted or top-dose-only effect, or effect the other way; inactive means no such curve, though single readings can be large or run the other way.

Assay: Confirmation Concentration-Response Assay for lipid storage modulators: for probe SAR
Settings: Drosophila S3 cells, BODIPY lipid droplet fluorescence, 18-24 h; series mostly up to 46.1 µM
Excerpt: NIH Molecular Libraries Probe Production Centers Network [MLPCN] NIH Chemical Genomics Center [NCGC] MLPCN Grant: 1 R03 MH085686-01 Assay Submitter (PI): Beller, Mathias; Max-Planck-Institut fur Biophysikalische Chemie NCGC Assay Overview: Storing lipids as a reservoir for energy or the anabolism of elementary metabolites is a common feature of probably all cells and is conserved from bacteria to humans. The universal cellular lipid storage organelle is the so-called lipid storage droplet (LD). Although ubiquitous, LDs share a simple structure composed of a hydrophobic core that harbors the storage lipids, which is shielded by a droplet-specific phospholipid monolayer to which proteins are attached. The current model of LD biogenesis involves an incorporation of the lipid core into the membrane leaflets of the endoplasmic reticulum (ER) followed by a subsequent budding-like maturation of a LD, which ultimately pinches off. Once released, LD volume can increase by localized lipogenesis or fusion of existing droplets. Storage lipids are re-mobilized enzymatically by lipase activity. Lipase regulation in the adipocyte is heavily studied and involves multiple components including catecholamine signaling, the LD-associated proteins Perilipin and comparative gene identification-58 (CGI-58) and at least two lipases named hormone sensitive lipase (HSL) and adipocyte triglyceride lipase (ATGL). LD regulation outside of the adipocyte is poorly understood and only few components are known. However, there is an urgent need to learn more about ectopic fat depots as mislocalized storage of lipids, for example in the liver or muscle, is an eminent health problem associated with insulin resistance or the metabolic syndrome. We developed a laser-scanning cytometer assay to enable 1,536-well screening and combined the results of the small molecules screen with an RNAi database based on lipid storage.
We dispensed 4 uL of cells at 1.25 x 10^6 cells/mL into LoBase Aurora COC 1,536-well plates (black walled, clear bottom) with a bottle-valve solenoid-based dispenser (Aurora) to obtain 5,000 cells/well. Triacsin C (Sigma-Aldrich T-4540), an inhibitor of long-chain fatty acyl CoA synthetase that blocks synthesis of triglycerides, was used as a positive control for lipid under-storage. A total of 23 nL of compound solution of different concentrations were transferred to the assay plates using a Kalypsys pin tool equipped with a 1,536-pin array containing 10-nL slotted pins (FP1S10, 0.457-mm diameter, 50.8 mm long; V&P Scientific). One microliter of oleic acid (400 uM) was added, and the plate was lidded with stainless steel rubber gasket lined lids containing pinholes. After 18-24 h incubation at 24 degree Celsius and 95% humidity, 4 uL of the dyes BODIPY 493/503 (Molecular Probes) and the Cell Tracker Red CMTPX dye (Molecular Probes) were added to the wells to stain lipid droplets and enumerate cell number, respectively. Fluorescence was detected by excitation of the fluorophores with a 488-nm laser on an Acumen Explorer (TTP Lab Tech). The total intensity in channel 1 (500-530 nm) reflected lipid droplet accumulation. Cells were detected using channel 3 (575- 640 nm) with 5-um width and 100-um depth filters. The ratio of the total intensity in PMT channel 1 over total intensity of channel 3 was also calculated. Percent activity was computed relative to an internal control (100% inhibited lipid droplet deposition due to the presence of 20 uM Triacsin C), which was added to 32 wells/plate.

Compound | Potency
CCOc1ccc(CCNC(=O)C2COc3ccccc3O2)cc1OCC (stereo not given) | 11200 nM (active)
O=C(NC1CCCc2c1cnn2-c1ccc(F)cc1F)c1c(F)cccc1Cl (stereo not given) | 3530 nM (active)
O=C(NC1CCCc2c1cnn2-c1ccc(F)cc1F)c1ccncc1 (stereo not given) | 9960 nM (active)
CCOc1ccc(CCNC(=O)c2cc3sccc3n2Cc2ccc(Cl)c(F)c2)cc1OCC | 6.3 nM (active)
O=C(NC1CCCc2c1cnn2-c1ccc(F)cc1F)c1cnccn1 (stereo not given) | 250 nM (active)
COc1ccc(-n2ncc3c2CCCC3NC(=O)c2cnc(C)cn2)cc1 (stereo not given) | 1580 nM (active)
S=C(Nc1cc(Cl)ccc1Oc1ccccc1)N1CCN(c2ncccn2)CC1 | 12500 nM (active)
CCn1c(C(=O)NCCc2ccc(OC)cc2)cc2sccc21 | inactive
CCOc1ccc(CCNC(=O)c2cc3sccc3n2Cc2cccnc2)cc1OCC | 353 nM (active)
CCOc1ccc(CCNC(=O)c2cccs2)cc1OCC | inactive
CCOc1ccc(CCNC(=O)c2cc3sccc3n2CC=C(C)C)cc1OCC | 79.1 nM (active)
CCOc1ccc(CCNC(=O)Cc2ccccc2)cc1OCC | inactive
Cn1c(=O)n(-c2ccc(C(C)(C)C#N)cc2)c2c3cc(-c4cnc5ccccc5c4)ccc3ncc21 | 1120 nM (active)
O=C(NC1CCCc2c1cnn2-c1ccc(F)cc1F)c1ccc(F)cc1 (stereo not given) | 445 nM (active)
CCOc1ccc(CCNC(=O)c2cccc(C(=O)c3ccccc3)c2)cc1OCC | 15800 nM (active)
CCOc1ccc(CCNC(=O)c2cc3c(s2)CCC3)cc1OCC | 560 nM (active)
O=C(NC1CCCCC1)NC1(C(=O)N2CCCC2)CCCCC1 | inactive
Cc1ccc(C)c(-c2csc(NC(=O)CSc3nnc(Nc4ccc(OC(F)(F)F)cc4)s3)n2)c1 | inactive
CCOC(=O)C1CCN(C(C)C(=O)NC(=O)NC2CCCCC2)CC1 (stereo not given) | inactive
Cc1nc(SC(C)C(=O)Nc2nc(-c3ccccc3)cs2)n(CC2CCCO2)c1C (stereo not given) | 4450 nM (active)

Compound | Potency
O=C(NC1CCCc2c1cnn2-c1cc(F)cc(F)c1)c1ccc(F)cc1Cl (stereo not given) | 2230 nM (active)
CC(=O)NCc1ccc(-c2csc(NC(=O)Cc3cccs3)n2)cc1 | inactive
Cc1ccc(-n2ncc3c2CCCC3NC(=O)c2c(F)cccc2F)cc1C (stereo not given) | 158 nM (active)
CCn1c(C(=O)NCCc2ccc(OC)c(OC)c2)cc2sccc21 | 3970 nM (active)
CC(C)(C)OC(=O)NC1CCCc2c1cnn2-c1ccc(F)cc1F (stereo not given) | 888 nM (active)
O=C(NC1CCCc2c1cnn2-c1ccccc1F)c1cccc2nccnc12 (stereo not given) | 2740 nM (active)
O=C(O)CCc1ccc(NCc2cccc(Oc3ccccc3)c2)cc1 | inactive
CCOc1ccc(CCNC(=O)c2cc3sccc3n2CCc2ccccc2)cc1OCC | 28.1 nM (active)
O=C(NC1CCCc2c1cnn2-c1ccc(F)cc1F)c1cccc(Cn2cccn2)c1 (stereo not given) | 125 nM (active)
O=C(NC1CCCc2c1cnn2-c1ccc(F)cc1F)c1cccs1 (stereo not given) | 17.7 nM (active)
O=C(NC1CCCc2c1cnn2-c1ccc(F)cc1F)C1CC1 (stereo not given) | 1580 nM (active)
CCOc1ccc(CCNC(=O)c2cc3sccc3n2C)cc1OCC | 499 nM (active)
COc1ccc(CCNC(=O)c2cc3sc(C)cc3n2C)cc1OC | 2810 nM (active)
O=C(NC1CCCc2c1cnn2-c1cc(F)cc(F)c1)c1cccc2nccnc12 (stereo not given) | 3450 nM (active)
COc1ccc(CCNC(=O)c2cc3sccc3n2Cc2ccc(F)cc2)cc1OC | 499 nM (active)
CCOc1ccc(CCNC(=O)c2cc3sc(CC)cc3n2C)cc1OCC | 1220 nM (active)
O=C(NC1CCCc2c1cnn2-c1ccc(F)cc1F)c1ccsc1 (stereo not given) | 31.5 nM (active)
O=C(NC1CCCc2c1cnn2-c1ccc(F)cc1F)c1ccc2cc[nH]c2c1 (stereo not given) | 7710 nM (active)
CCOc1ccc(CCNC(=O)CN(C)C)cc1OCC | inactive
CCOc1ccc(CCNC(=O)c2cc3sccc3n2Cc2ccc(-n3cncn3)cc2)cc1OCC | 177 nM (active)
